{
  "source": "PubChem BioAssay (Tox21)",
  "note": "Results filed as inconclusive are left out. A number with no mark means an inactive call. Calls of active or inactive are those of the source. Calls come from the whole dose curve; as a rule, active = well fitted activation curve with a large enough effect in the signal ratio in the repeat runs (not every such curve was filed as active); inconclusive = weak or mixed curves; inactive = flat fitted curve, though single readings scatter; the % refers to the signal ratio. % is set by controls: 0 for no effect and ±100 for the full control effect.",
  "data": [
    {"assay": "qHTS assay to identify small molecule agonists of the TGF-beta/Smad signaling pathway (AID 1346859)", "conditions": "SBE-bla HEK293T, TGF-beta/Smad beta-lactamase reporter, 5 h; series mostly up to 76.8 µM; activation: at the top concentration", "text": "U.S. Tox21 Program National Center for Advancing Translational Sciences [NCATS] NIH Chemical Genomics Center [NCGC] U.S. Environmental Protection Agency [EPA] National Institutes of Environmental Health Sciences [NIEHS] National Toxicology Program [NTP] U.S. Food and Drug Administration [FDA] Tox21 Assay Overview: Transforming growth factor beta (TGF-beta) superfamily consists of a large number of structurally related dimeric proteins that act as hormones or local mediators in regulating a wide range of biological functions. This superfamily includes TGF-betas themselves, the bone morphogenetic proteins (BMPs) and the activins. These ligands induce oligomerization of serine/threonine receptor kinases and phosphorylate the cytoplasmic signaling molecules of Smad protein family. CellSensor SBE-bla HEK 293T cell line (Life Technologies, Carlsbad, CA), responsive to TGF-beta was used to screen Tox21 10K compound library for identification of agonists/antagonists of the Smad signaling pathway. This cell line contains a beta-lactamase reporter gene under control of the Smad binding element (SBE) stably integrated into HEK 293T cells.\nTox21 Assay Protocol Summary: SBE-bla HEK 293T cells were dispensed at 4,000/well in 6 uL of assay medium into black wall/clear-bottom 1536-well plates using a Multidrop Combi (ThermoFisher Scientific, Waltham, MA) dispenser. After the assay plates were incubated at 37 C and 5% CO2 for an overnight, 23 nL of compounds dissolved in DMSO, positive controls or DMSO only was transferred to the assay plate by a Pintool station (Kalypsys, San Diego, CA). The assay plates were incubated at 37 C and 5% CO2 for 5 hr. One uL of LiveBLAzer B/G FRET substrate (Life Technologies) was added using a Flying Reagent Dispenser (Aurora Discovery, San Diego, CA) and the plates were incubated at room temperature for 2 hr. Fluorescence intensity (405 nm excitation, 460 nm and 530 nm emissions) was measured using an Envision plate reader (PerkinElmer, Shelton, CT).", "values": [
      {"smiles": "Oc1c(I)cc(Cl)c2cccnc12", "activation": "-8.27% [at 35.3 µM]"},
      {"smiles": "CCCC(=O)OCCc1ccccc1", "activation": "-0.0221%"},
      {"smiles": "O=C(O)c1ccc2cc(C(=O)O)ccc2c1", "activation": "-1.49%"},
      {"smiles": "Nc1cc(Cl)c(O)c(Cl)c1", "activation": "0.464%"},
      {"smiles": "O=C1CCCCCCCCCCCCCCCO1", "activation": "-0.284%"},
      {"smiles": "CN1CCN2c3ccccc3Cc3ccccc3C2C1", "note": "(stereo not given)", "activation": "-0.823% [at 35.3 µM]"},
      {"smiles": "O=C1NC(=O)[C@@H]2CC=CC[C@H]12", "activation": "-1.64%"},
      {"smiles": "CCCCCC(C)OC(=O)COc1ccc(Cl)c2cccnc12", "note": "(stereo not given)", "activation": "-6.48%"},
      {"smiles": "NC(=S)NC(N)=S", "activation": "1.33%"},
      {"smiles": "OC1CCCc2ccccc21", "note": "(stereo not given)", "activation": "1.73%"},
      {"smiles": "COc1cc(S(=O)(=O)O)c(C)cc1N=Nc1c(O)ccc2cc(S(=O)(=O)O)ccc12", "activation": "1.71%"},
      {"smiles": "c1ccc(C(O[C@@H]2CCCN(CCc3ccc4c(c3)OCO4)C2)c2ccccc2)cc1", "activation": "-8.85%"},
      {"smiles": "O=c1[nH]c(=O)n([C@H]2C[C@H](O)[C@@H](CO)O2)cc1F", "activation": "0.728% [at 35.3 µM]"},
      {"smiles": "CCCCNS(=O)(=O)c1ccc(C)cc1", "activation": "2.22%"},
      {"smiles": "CCO[Si](OCC)(OCC)OCC", "activation": "0.591%"},
      {"smiles": "Cc1cc(-n2nc3ccc(Cl)cc3n2)c(O)c(C(C)(C)C)c1", "activation": "-1.5% [at 35.3 µM]"},
      {"smiles": "CCCC(=O)OC(C)(C)Cc1ccccc1", "activation": "0.0321%"},
      {"smiles": "FC(F)(F)c1cccc(Cl)c1", "activation": "0.55%"},
      {"smiles": "O=C(O)Cc1ccccc1Nc1c(Cl)cccc1Cl", "Potency": "inactive"},
      {"smiles": "CC(C)(C)NSc1nc2ccccc2s1", "activation": "-1.31%"},
      {"smiles": "Cc1cc(C(C)(C)C)c(O)c(C)c1Cn1c(=O)n(Cc2c(C)cc(C(C)(C)C)c(O)c2C)c(=O)n(Cc2c(C)cc(C(C)(C)C)c(O)c2C)c1=O", "activation": "0.47%"},
      {"smiles": "Cc1ccc(C(=O)O)cc1", "activation": "0.361%"},
      {"smiles": "Nc1ccc(Oc2ccc(Cl)cc2)cc1", "activation": "-8.71%"},
      {"smiles": "O=C(Nc1ccc2c(O)c(N=Nc3ccc(N=Nc4ccc(S(=O)(=O)O)cc4)cc3)c(S(=O)(=O)O)cc2c1)c1ccccc1", "activation": "-1.17%"},
      {"smiles": "CC(C)(C)CC(C)(C)c1ccc(Nc2ccc(C(C)(C)CC(C)(C)C)cc2)cc1", "activation": "1.28% [at 6.97 µM]"},
      {"smiles": "Fc1ccc(C(c2ccc(F)cc2)N2CCNCC2)cc1", "activation": "0.781% [at 35.3 µM]"},
      {"smiles": "C[C@@H](O)[C@H](N)C(=O)O", "activation": "0.576% [at 15.8 µM]"},
      {"smiles": "CC(C)CCOC(=O)/C=C/c1ccccc1", "activation": "-0.365%"},
      {"smiles": "Cc1cccc(C)c1NC(=O)c1ccc(N)cc1", "activation": "-1.91% [at 35.3 µM]"},
      {"smiles": "C=Cc1cccc(C)c1", "Potency": "inactive"},
      {"smiles": "C/C=C/C=C/COC(=O)C(C)C", "activation": "2.25%"},
      {"smiles": "OCCN1CCN(CCCN2c3ccccc3Sc3ccc(C(F)(F)F)cc32)CC1", "activation": "-3.95% [at 35.3 µM]"},
      {"smiles": "COc1ccc2c(c1)c(CC(=O)OC/C=C(\\C)CC/C=C(\\C)CCC=C(C)C)c(C)n2C(=O)c1ccc(Cl)cc1", "activation": "-1.05% [at 35.3 µM]"},
      {"smiles": "CC(=O)Oc1cc2c(s1)CCN(C(C(=O)C1CC1)c1ccccc1F)C2", "note": "(stereo not given)", "activation": "-4.01% [at 35.3 µM]"},
      {"smiles": "CCCC1CCC(=O)CC1", "activation": "0.101%"},
      {"smiles": "Clc1nnc(Cl)c2ccccc12", "activation": "-2.42%"},
      {"smiles": "Cc1cc(C)c(/C=C2\\C(=O)Nc3ccccc32)[nH]1", "activation": "-13.4% [at 35.3 µM]"},
      {"smiles": "[Cu+]", "activation": "0.145%"},
      {"smiles": "c1cnccn1", "activation": "6.47%"},
      {"smiles": "CCC(CC)C(C)CCOC(C)=O", "note": "(stereo not given)", "activation": "-1.96%"}
    ]}
  ]
}
